Hits are enriched below; roughly 1.6% of the tested compounds scored in any of these assays.
p53ts 32C tox – cytotoxicity in p53ts cells at permissive temperature; H1299-p53A138V at 32C, ATP luminescence viability, 24 h; Potency, µM (top dose mostly 46.1 µM), inactives show at the highest dose activity change, negative = cytotoxicity, usual class: cytotoxic; 130,000 compounds, 0.93% hits; AID 924;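 further: potency means the concentration at half of the fitted maximal effect; 0% = DMSO and -100% = full killing by reference compound; nearly all actives have a fitted effect of over 55% in size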
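Cells: H1299 p53ts (A138V), 600/well, pre-incubated 16–30 h at 37C. Cpd up to 46 uM, 24 h, 32C. Readout: ATPlite luminescence, 20 min RT. Normalization: DMSO vs tamoxifen 100 uM. AC50 by Hill equation.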
p53ts 39C kill – p53ts cell cytotoxicity, nonpermissive temperature; H1299-p53A138V viability at 39C, ATP luminescence, 24 h; Potency, µM (doses to about 46.1 µM), without a hit: at the top dose activity change, negative = cell killing, most hits filed as cytotoxic; 130,000 compounds, 1.5% hits; further: potency means the concentration at half of the fitted maximal effect; on the % scale 0 is the no-effect control and ±100 the full control effect; nearly all actives have a fitted effect of over 55% in size
Epigenetic mod – epigenetic GFP locus derepression in mouse cells. mouse C127i GFP locus derepression, cytometry, 30 h. Potency, µM (series often up to 46.1 µM), for inactives: at the top dose GFP derepression (activation). 68,000 compounds, 0.09% hits; further: % of control where 0% means no effect
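Read-out is the number of GFP-positive cells, scored as fluorescent objects 20 to 120 um wide, reflecting derepression of a silenced CMV-GFP reporter in murine C127i cells after 30 h compound exposure at 37 C.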
Peg3 imprint – inducers of genomic imprint erasure in mouse ES cells. mouse ES Peg3-LacZ reporter, beta-gal luminescence, 40 h. Potency, µM (top dose mostly 60.7 µM), for inactives: at the top dose activity change, positive = activation, most hits filed as activators. 110,000 compounds, 0.02% hits; further: potency means the concentration at half of the fitted maximal effect
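Readout: BetaGlo luminescence (5 min, room temp) for LacZ from the normally silent maternal Peg3 allele in female Peg3LacZ-Neo ES cells. Cells 300/well, 40 h, 37C, 5% CO2. Data normalized per plate to negative controls.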
HBB splicing – modulators of hemoglobin beta chain splicing | HBB splicing reporter cell assay, activation; EGFP reporter with mutant IVS2-654 intron; response scale: normalised to 500 nM splice-correcting PNA | Potency, µM (top dose mostly 46.1 µM), for the others: top-dose activation, usual class: activators | 65,000 compounds, 0.06% hits; further: potency means the concentration at half of the fitted maximal effect; 0% is about no effect
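HeLa cells stably expressing EGFP interrupted by mutant beta-globin intron 2 (IVS2-654), 500/well in 2% FCS. Treated with compound for 2 days at 37C. Splicing correction scored as total well GFP intensity (488 nm excitation, 500-520 nm emission); 500 nM antisense PNA served as control.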
UbGFP stabilizer – proteasome inhibitors stabilizing ubiquitin-GFP reporter; Ubiquitin-GFP reporter cells, proteasome inhibition, GFP fluorescence; response scale: untreated = 0%, 10 µM MG-132 = 100%; Potency, µM (highest dose often 45.9 µM), for inactives: at the highest dose activation (GFP accumulation), hits mostly activators; 67,000 tested, under 10 active; AID 526; active means well fitted activation curve with a large enough effect, not every such curve was filed as active; inconclusive means small, poorly fitted or top-dose-only effect, or another doubt; inactive means no such curve, though single readings can be large or run the other way; further: potency means the concentration at half of the fitted maximal effect
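U2OS cells stably expressing ubiquitin(G76V)-GFP, seeded overnight in 0.5% FBS medium, were exposed to compounds (qHTS, 46 uM to 2.9 nM) for 4 hr at 37 °C. GFP-positive cells were counted by laser cytometry (488 ex/515 em), normalized between basal and 10 uM MG-132.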
* hit, by the source's call; u = inconclusive; x = not tested or not shown; [ ] = dose if it differs, or a comment. Unless noted, the call rests on the fitted dose curve; in most records, active means well fitted curve in the direction sought with a large enough effect; inconclusive means small, poorly fitted or top-dose-only effect, or another doubt; inactive means no such curve, though single readings can be large; an effect the other way counts as inactive or inconclusive.

SMILES	p53ts 32C tox	p53ts 39C kill	Epigenetic mod	Peg3 imprint	HBB splicing	UbGFP stabilizer
COc1ccc(OC)c(-c2cc(C(=O)N3CCN(c4ncccn4)CC3)c3ccccc3n2)c1	-20%	-13%	1%	-18%	2%	11%
CC1N/C(=C\C(=O)c2ccccc2)N(O)C1(C)C (stereo not given)	10µM*	13µM*	0%	-19%	0%[0.369 µM]	1%
CCOC(=O)c1ccc(N2C(=O)c3n[nH]c(-c4cccs4)c3C2c2ccc(C)cc2)cc1 (stereo not given)	0%	15%	x	21%[10.9 µM]	x	x
Cc1cccn2c(=O)cc(COc3cccc(NC(=O)c4ccccc4F)c3)nc12	-5%	7.9µM*	x	-3%[10.9 µM]	x	x
COc1ccc(NC(=O)c2ccco2)cc1NC(=O)COc1ccc(Cl)c(C)c1	u	10µM*	x	-6%[10.9 µM]	x	x
O=C(NCCc1ccccc1)c1ccc(CSc2nc3cccnc3n2Cc2ccc(F)cc2)cc1	15%	x	x	x	x	x
O=C(Nc1ccccc1C(F)(F)F)c1noc2c1CCCCC2	13µM*	13µM*	x	-9%[10.9 µM]	x	x
CCc1ccc(NS(=O)(=O)c2ccc3oc(=O)c4ncn(CC)c4c3c2)cc1	u	13µM*	x	-4%[10.9 µM]	x	x
CC1OC(OC2CCC3(C)C(CCC4C3CC(O)C3(C)C(C5=CC(=O)OC5)CCC43O)C2)CC(O)C1OC1CC(O)C(OC2CC(O)C(OC3OC(CO)C(O)C(O)C3O)C(C)O2)C(C)O1 (stereo not given)	x	x	x	7%	x	x
CCc1cc2c(cc3c(=O)n(CCCC(=O)NCc4ccccc4Cl)nc(CC)n32)s1	-16%	u	x	-2%[10.9 µM]	x	x
C[C@@H](C(=O)Nc1ccc2ccccc2c1)[C@H]1C[C@]1(C)[C@H](NC(=O)c1cccnc1)c1ccccc1	-8%	-25%	x	-5%	3%	x
Cc1ccc(OCC(=O)N(Cc2nc(-c3ccccc3)no2)C(C)C)cc1C	-4%	17%	x	-6%[10.9 µM]	x	x
Cc1cc(O)c(C(C)(C)C)cc1Sc1cc(C(C)(C)C)c(O)cc1C	12%[1.84 µM]	16µM*	x	-28%	-1%	x
COc1ccccc1CCNC(=O)Cc1c(C)c2c(cc(C)c3c(C)c(C)oc32)oc1=O	-3%	-16%	x	11%[10.9 µM]	x	x
CSc1ccc(/C=N/NC(=O)c2ccc(O)cc2)cc1	x	-26%	x	x	x	x
Cc1ccc(CNC(=O)c2ccc(Cn3c(SCc4ccc(F)cc4)nc4cccnc43)cc2)o1	u	20µM*	x	-16%[10.9 µM]	x	x
C=CCn1c(NC(=O)c2ccccc2)c(C#N)c2nc3ccccc3nc21	-6%	-13%	9%	-6%	25µM*	-3%
COc1ccc(NC(=O)c2ccc3c(=O)n4nc(Nc5ccccc5C)sc4nc3c2)cc1Cl	10µM*	7.9µM*	x	25%[10.9 µM]	x	x
COc1ccccc1NC(=O)CN1CCN(CC(=O)Nc2ccc3c(c2)OCCO3)CC1	9%	25µM*	0%	-7%	-1%	3%
O=C(CSc1ncc2c(n1)-c1ccccc1N(Cc1ccc(F)cc1)S2(=O)=O)NCCc1ccccc1	4%	4%	x	-8%[10.9 µM]	x	x
CCOC(=O)C1CCN(C(=O)CCNC(=O)Cn2ccc3ccccc3c2=O)CC1	18%	-9%	-1%	-12%	4%	5%
CCCNC(=O)C1CCN(Cc2cc3ccccc3n2Cc2ccccc2)CC1	3%	-11%	x	-11%[10.9 µM]	x	x
C=C1C(=O)C=C2CN(C(=O)c3ccccc3)[C@@](Cc3ccc(F)cc3)(C(=O)OC)[C@@H]12	3.2µM*	3.2µM*	x	-34%	-1%	x
CCc1ccc(CN2C(=O)CCC2(C)C(=O)NC2CCCC2)cc1 (stereo not given)	5%	-10%	4%	-5%	-3%	-8%
COCCCNC(=O)CSc1c2c(nc3ccc(Cl)cc13)CCCC2	u	u	x	-8%[10.9 µM]	x	x
CCc1ccc(C2=C(C)C(N3CCC(C(=O)Nc4ccc(F)cc4)CC3)=NS2(=O)=O)cc1	u	10µM*	x	-10%[10.9 µM]	x	x

Assay outcomes: PubChem BioAssay, National Center for Advancing Translational Sciences (NCATS)
